The supplement of paper PMC9135407
Values joined by “and” are separate entries in the source; they are usually repeats but may differ in a detail not shown here. Equal entries are not always repeated. Structures can show the parent of a compound that is named as a salt. The whole screen tested about 5,800 compounds, of which about 620 (11%) showed activity. The sample holds actives, similar compounds and a random draw of the others, so the mix is not that of the screen.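 Rule for the calls: active = score above a cut-off or among the top three wells of a plate; in these data no inactive exceeds 0.85.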

Test system: primary human hepatic stellate cells (donor 1)
Assay: scaled lipid accumulation score (0 = DMSO-like, 1 = nortriptyline-like); higher = stronger HSC inactivation (lipid re-accumulation), active = hit call of the paper
Conditions: 48 h
[1] = library stock concentration: 1 mM
[2] = library stock concentration: 400 uM
[3] = library stock concentration: 10 mM
[4] = library stock concentration: 2 mM
[5] = library stock concentration: 3.33 mM
[6] = library stock concentration: 2.6 mM

Q: `CCCCC[C@H](O)/C=C/[C@@H]1[C@@H](C/C=C\CCCC(=O)OCC(O)CO)[C@@H](O)C[C@H]1O` (stereo partly drawn) [Prostaglandin F2.alpha.-1-glyceryl ester] was tested. Which “scaled lipid accumulation score” value [1] did it give?
A: The value was ≤ 0 (inactive).

Q: With `CCCCCCCC(=O)CC[C@@H]1[C@@H](C/C=C\CCCC(=O)OC(C)C)[C@@H](O)C[C@H]1O` [Unoprostone isopropyl ester] as the compound, how does the “scaled lipid accumulation score” value [1] read?
A: Its value is ≤ 0 (inactive).

Q: Which “scaled lipid accumulation score” value (library stock concentration: 80 uM) does the source give for `CN1CCN(Cc2ccc(-c3cnc4[nH]cc(-c5ccc6[nH]ccc6c5)c4c3)cc2)CC1` [listing 1 of 2 here] here?
A: The value was ≤ -0.001 (inactive).

Q: And the “scaled lipid accumulation score” value [2]?
A: Its value is 0.001 (inactive).

Q: What about the “scaled lipid accumulation score” value [3] of the same compound?
A: Its value is 0.422 (inactive).

Q: Which “scaled lipid accumulation score” value [4] does the source give for `CN1CCN(Cc2ccc(-c3cnc4[nH]cc(-c5ccc6[nH]ccc6c5)c4c3)cc2)CC1` [listing 2 of 2 here] here?
A: Its value is 1.3 (active).

Q: What does the source list for `O=C(O)c1ccc(-c2c[nH]c3ncc(-c4ccccc4)cc23)cc1C1CCCC1`?
A: scaled lipid accumulation score [5]: ≤ -0.009 (inactive); scaled lipid accumulation score [3]: 0.079 (inactive) and ≤ -0.001 (inactive)

Q: `NC[C@H]1O[C@@H](n2cnc3c(N)ncnc32)[C@H](O)[C@@H]1O` [5'-Amino-5'-deoxyadenosine p-toluenesulfonate salt] was tested. Which “scaled lipid accumulation score” value [3] did it give?
A: The value was ≤ 0 (inactive).

Q: For `CCCOc1cc(N)ccc1C(=O)OCCN(CC)CC` [Propoxycaine hydrochloride], which “scaled lipid accumulation score” value is on record?
A: Its value is ≤ 0 (inactive).

Q: With `CCN(CC)CCOc1ccc2c(c1)C(=O)c1cc(OCCN(CC)CC)ccc1-2` [Tilorone] [listing 1 of 2 here] as the compound, how does the “scaled lipid accumulation score” value [3] read?
A: Its value is 0.879 (active).

Q: `CCN(CC)CCOc1ccc2c(c1)C(=O)c1cc(OCCN(CC)CC)ccc1-2` [Tilorone] [listing 2 of 2 here] was tested. Which “scaled lipid accumulation score” value (library stock concentration: 4.9 mM) did it give?
A: The value was 0.006 (inactive).

Q: `FC(F)(F)COCC(F)(F)F` [Flurothyl] was tested. Which “scaled lipid accumulation score” value (library stock concentration: 11 mM) did it give?
A: The value was ≤ -0.001 (inactive).

Q: `OCCC#Cc1nc(-c2ccc(F)cc2)c(-c2ccncc2)n1CCCc1ccccc1` was tested. Which “scaled lipid accumulation score” value [2] did it give?
A: Its value is ≤ -0.005 (inactive).

Q: What about the “scaled lipid accumulation score” value [4] of the same compound?
A: Its value is ≤ -0.005 (inactive).

Q: What about the “scaled lipid accumulation score” value [3] of the same compound?
A: Its value is 0.668 (inactive).

Q: Which results are given for `Nc1ncnc2c1ncn2C1CCCO1` (centres undefined)?
A: scaled lipid accumulation score [3]: ≤ 0 (inactive) and ≤ -0.006 (inactive); scaled lipid accumulation score (library stock concentration: 24.4 mM): ≤ -0.005 (inactive)

Q: For `Cl.O=C(CCCCCN1CCN(c2ccccc2-c2ccccc2)CC1)NC1CCCc2ccccc21` (centres undefined) [LP 12 hydrochloride hydrate], which “scaled lipid accumulation score” value [3] is on record?
A: The value was 0.898 (active).

Q: How did the “scaled lipid accumulation score” value [3] turn out when `CC(=O)c1ccc2c(c1)N(CCCN1CCN(CCO)CC1)c1ccccc1S2` was run?
A: The value was 0.638 (inactive).

Q: How did the “scaled lipid accumulation score” value [3] turn out when `O=C(O)C=C1CCCc2ccccc2C1O` (centres undefined) was run?
A: The value was 0.122 (inactive) and 0.034 (inactive).

Q: For `CSc1ccccc1N1CCN(CCCCCC(=O)NC2CCCc3ccccc32)CC1.Cl` (centres undefined), which “scaled lipid accumulation score” value [3] is on record?
A: Its value is 1.06 (active).

Q: `COc1ccccc1N1CCN(CCCCN2C(=O)c3ccccc3C2=O)CC1` [NAN-190 hydrobromide] was tested. Which “scaled lipid accumulation score” value [3] did it give?
A: Its value is 0.324 (inactive) and 0.002 (inactive).

Q: How did the “scaled lipid accumulation score” value turn out when `CC(=O)c1ccc2c(c1)N(CCCN1CCC(CCO)CC1)c1ccccc1S2` [Piperacetazine] was run?
A: The value was 0.427 (inactive).

Q: What does the source list for `CC(=O)Nc1cccc2c1c(Sc1ccc(Cl)cc1)c(C)n2CC(=O)O`?
A: scaled lipid accumulation score [5]: ≤ -0.009 (inactive); scaled lipid accumulation score [3]: 0.195 (inactive)

Q: Which “scaled lipid accumulation score” value [5] does the source give for `CC[n+]1c(/C=C/N(C)c2ccccc2)n(-c2ccccc2)c2ccc(-c3nc4ccccc4s3)cc21` [Akt Inhibitor IV] here?
A: The value was ≤ 0 (inactive).

Q: Which “scaled lipid accumulation score” value [1] does the source give for `CCCCCCCCCCCCCCCCCCCC(=O)NCCO` [Arachidoyl Ethanolamide] here?
A: The value was ≤ 0 (inactive).

Q: With `COc1cc(/C=C/C(=O)N2CCCCCCC2)cc(OC)c1OC` as the compound, how does the “scaled lipid accumulation score” value [3] read?
A: The value was ≤ 0 (inactive).

Q: `C[C@H]1O[C@@H](O[C@H]2[C@@H](O)C[C@H](O[C@H]3[C@@H](O)C[C@H](O[C@H]4CC[C@@]5(C)[C@H](CC[C@@H]6[C@@H]5CC[C@]5(C)[C@@H](C7=CC(=O)OC7)CC[C@]65O)C4)O[C@@H]3C)O[C@@H]2C)C[C@H](O)[C@@H]1O` [Digitoxin] was tested. Which “scaled lipid accumulation score” value [3] did it give?
A: The value was 0.545 (inactive).

Q: `C[C@H]1O[C@@H](O[C@H]2[C@@H](O)C[C@H](O[C@H]3[C@@H](O)C[C@H](O[C@H]4CC[C@]5(C)C6CC[C@]7(C)[C@@H](C8=CC(=O)OC8)CC[C@]7(O)C6CC[C@@H]5C4)O[C@@H]3C)O[C@@H]2C)C[C@H](O)[C@@H]1O` (some centres undefined) [Digitoxin] was tested. Which “scaled lipid accumulation score” value [6] did it give?
A: The value was 1.2 (active).

Q: How did the “scaled lipid accumulation score” value [3] turn out when `C[C@H]1O[C@@H](O[C@H]2[C@@H](O)C[C@H](O[C@H]3[C@@H](O)C[C@H](O[C@H]4CC[C@@]5(C)[C@H](CC[C@@H]6[C@@H]5C[C@@H](O)[C@]5(C)[C@@H](C7=CC(=O)OC7)CC[C@]65O)C4)O[C@@H]3C)O[C@@H]2C)C[C@H](O)[C@@H]1O` was run?
A: The value was 0.599 (inactive).

Q: With `C[C@H]1O[C@@H](O[C@H]2[C@@H](O)C[C@H](O[C@H]3[C@@H](O)C[C@H](O[C@H]4CC[C@]5(C)C6C[C@@H](O)[C@]7(C)[C@@H](C8=CC(=O)OC8)CC[C@]7(O)C6CC[C@@H]5C4)O[C@@H]3C)O[C@@H]2C)C[C@H](O)[C@@H]1O` (some centres undefined) [Digoxin] as the compound, how does the “scaled lipid accumulation score” value [6] read?
A: Its value is 0.937 (active).

Q: For `C[C@H]1O[C@@H](O[C@H]2[C@@H](O)C[C@H](O[C@H]3[C@@H](O)C[C@H](O[C@H]4CC[C@@]5(C)[C@H](CC[C@@H]6[C@@H]5C[C@@H](O)[C@]5(C)[C@@H](C7=CC(=O)OC7)CC[C@]65O)C4)O[C@@H]3C)O[C@@H]2C)C[C@H](O)[C@@H]1O` [Digoxin], which “scaled lipid accumulation score” value is on record?
A: Its value is 1.03 (active).

Q: What about the “scaled lipid accumulation score” value [5] of the same compound?
A: Its value is 1.11 (active).

Q: And the “scaled lipid accumulation score” value [3]?
A: Its value is 0.888 (active) and 0.816 (inactive).

Q: With `N[C@@H](Cc1ccc(F)cc1)C(=O)O` [p-Fluoro-L-phenylalanine] as the compound, how does the “scaled lipid accumulation score” value [3] read?
A: Its value is ≤ -0.07 (inactive).

Q: For `Nc1nc(-c2ccc(Cl)c(Cl)c2)c(-c2ccncc2)s1` [CGH 2466 dihydrochloride], which “scaled lipid accumulation score” value [3] is on record?
A: The value was 0.001 (inactive).

Q: `O=[N+]([O-])c1cc2nc(O)c(O)nc2cc1[N+](=O)[O-]` was tested. Which “scaled lipid accumulation score” value [3] did it give?
A: Its value is ≤ -0.07 (inactive) and ≤ 0 (inactive).

Q: For `CC(C)[C@H](NC(=O)[C@H](CC(=O)O)NC(=O)[C@H](CCCCN)NC(=O)[C@@H](N)CCCN=C(N)N)C(=O)N[C@@H](Cc1ccc(O)cc1)C(=O)O`, which “scaled lipid accumulation score” value [3] is on record?
A: Its value is ≤ 0 (inactive).

Q: For `CCOC(=O)[C@]12CC1/C(=N\O)c1ccccc1O2` (some centres undefined), which “scaled lipid accumulation score” value [3] is on record?
A: Its value is ≤ 0 (inactive) and 0.015 (inactive).

Q: How did the “scaled lipid accumulation score” value turn out when `Cc1ccc2c(c1)c1c3n2CCNC3CCC1` (centres undefined) [Pirlindole mesylate] was run?
A: Its value is 0.472 (inactive).

Q: Which “scaled lipid accumulation score” value [3] does the source give for `CS(=O)(=O)O.Cc1ccc2c(c1)c1c3n2CCNC3CCC1` (centres undefined) [Pirlindole mesylate] here?
A: The value was 0.93 (active).

Q: For `c1cc2c(cc1C1CCCCC1)c1c3n2CCNC3CCC1` (centres undefined) [Tetrindole mesylate], which “scaled lipid accumulation score” value [3] is on record?
A: Its value is ≤ 0 (inactive).
